Hit rate of the full screen: of about 290,000 compounds, about 1,800 (0.62%) were called active. The list comes from a sample in which actives are over-represented; it also holds similar structures and randomly drawn compounds. A number with no mark means an inactive call. Cut-off read from the data, not from the text of the source: active = inhibition above about 50%; inactive = the rest.

This assay is described as follows: NOD2 signaling inhibitors, cell-based, luminescence, uHTS, HEK293 (AID 1566). The following applies: HEK293 NOD2/NF-kB luciferase reporter, at 4 µM, hits give high values. (In a reporter assay the amount or activity of a reporter protein is the signal.)
Turning to `COc1ccccc1C(=O)NCCC(=O)NCCOc1ccccc1`, the inhibition is 16.2%.

Turning to `CN(C)C(=O)C(OC(=O)c1ccc2c(c1)CCCC2)c1ccccc1` (stereo unspecified), the inhibition was 90.9% (active). With `CCOc1ccc(S(=O)(=O)Nc2ccc(C(=O)NCC(c3ccccc3)N(C)C)cc2)cc1` (stereo unspecified), the inhibition was 7.3%. For the compound `O=C(Nc1ccc(N2CCOCC2)cc1)c1cnsn1`, the inhibition is 52.4% (active).

Turning to `Cc1ccc(S(=O)(=O)NNC(=O)c2ccccc2O)cc1`, the inhibition is 8.4%. The figure for `COc1ccc(C(CNc2ncnc3sc(C)c(C)c23)N(C)C)cc1` (stereo unspecified) is 69.8% (active); for `COc1ccccc1CC(=O)Nc1ccc(NC(=O)c2cccs2)cc1` it is -13%; for `COc1ccc(-c2nc(CN3CCN(c4cc(C)nc(C)c4)CC3)c(C)o2)c2ccccc12` it is 30.3%. As for `Cc1cc(NC(=O)CSc2nc3ccccc3c(=O)n2Cc2ccccc2)no1`, the figure is 9.6%; as for `CN1C(=O)/C(=C/c2ccc(OCc3ccc(C(=O)O)cc3)c(Cl)c2)NC1=S`, 33.9%; as for `Cc1ccc(C(=O)N/C(=C\c2ccc(-c3ccccc3[N+](=O)[O-])o2)C(=O)NCCN(C)C)cc1`, 50.5% (active).

In the case of `CC(CC(=O)Nc1nncs1)c1ccccc1` (stereo unspecified), the inhibition is 20.2%. With `Cc1ccc(S(=O)(=O)C(C#N)c2nc3ccccc3nc2N2CCCCC2)cc1` (stereo unspecified), the inhibition is 7.4%.

Turning to `COc1ccc(Cl)c(OC)c1C(=O)NC(=O)Nc1nc(C)nc(C)n1`, the inhibition was 3.1%. For the compound `COc1ccccc1CNC(=O)N1CCN(c2ccccc2)CC1`, the inhibition is 8.6%. Turning to `Cc1nn(-c2ccccc2)c2nc(C(F)(F)F)[nH]c(=O)c12`, the inhibition is 30.5%. With `Cc1nc(NCCc2ccc(S(N)(=O)=O)cc2)c2c(C)c(C)sc2n1`, the inhibition is 45.1%. Consider `CCCCN1C(C)=CC(=C2C(=O)c3ccccc3C2=O)C=C1C`, for which the inhibition is -61.1%. For `COCCNC(=O)c1cc2cc3ccc(OC)cc3nc2o1`, the inhibition was 11.5%. As for `O=C(COc1ccc(S(=O)(=O)NCc2ccccc2)cc1)NCC1CCCO1` (stereo unspecified), the figure is -3%; as for `CN1C/C(=C/c2cccnc2)C(=O)/C(=C/c2cccnc2)C1`, 10.1%. As for `CC(NS(=O)(=O)c1ccc(Cl)cc1)C(=O)N1CCOCC1` (stereo unspecified), the inhibition was -4.3%. The figure for `OC(c1cccc(Cl)c1)c1nccc2ccccc12` (stereo unspecified) is 2.5%. As for `CCCn1ncc(CN2CCC(Oc3ccc(C(=O)N4CCCC4)cc3)CC2)c1C`, the figure is -37.8%; as for `Cc1cc(C)c(S(=O)(=O)Nc2cc(SCC(=O)O)c(O)c3ccccc23)cc1C`, 29.2%; as for `Cc1oc(-c2ccc(Cl)cc2)nc1CS(=O)CC(=O)NCCCN1CCN(Cc2ccccc2)CC1` (stereo unspecified), 61.5% (active). Take `NS(=O)(=O)c1ccc(CCNC(=O)c2cc(-c3ccc(Br)cc3)nc3ccccc23)cc1`: the inhibition is -18.4%. Regarding `CC(c1cccnc1)N(C(=O)Nc1ccccc1)C1CCCCC1` (stereo unspecified), the inhibition is -11.5%.

With `CCOC(=O)C1CCN(c2ncnc3c2cnn3-c2ccc(Cl)cc2)CC1`, the inhibition is 57.5% (active). `Cc1cc(-c2csc(N)n2)c(C)n1Cc1ccco1`: the inhibition is 1.7%. Turning to `COc1ccc(CCNc2oc(COc3ccccc3F)nc2C#N)cc1OC`, the inhibition is 9.2%.

As to `COc1cc(NC(=O)c2cc3ccccc3cc2OC)ccc1NC(=O)c1cccs1`, the inhibition is 45.8%. For the compound `O=C(NC1=C(NC2CCS(=O)(=O)C2)C(=O)c2ccccc2C1=O)c1ccccc1` (stereo unspecified), the inhibition is 73.2% (active). On to `Cc1ccc(C(=O)c2cnc3ccccc3c2-c2ccccc2)cc1`, for which the inhibition was 50.7% (active).

Regarding `Oc1ccc2ccccc2c1/C=N/c1nccs1`, the inhibition was -2.7%.

As for `CC(=O)c1c(C)[nH]c(C(=O)OCC(=O)Nc2ccc([N+](=O)[O-])cc2Cl)c1C`, the inhibition was 11%. The figure for `CCOCCCNC(=O)/C(C#N)=C/c1ccc(C(=O)OC)cc1` is 15.4%. As for `C=CCn1c(C)cc(C2=NNC(=Nc3ccc(C)cc3)SC2)c1C`, the figure is 3%; as for `CC1(C)Cc2c(sc(NC(=O)c3ccccc3)c2C(=O)O)CO1`, -27.1%; as for `CN(c1cc(=O)n2ccccc2n1)C1CCCCC1`, -19.5%.

With `CC(=O)c1ccc(S(=O)(=O)N(C)C(C)CCc2ccco2)cc1` (stereo unspecified), the inhibition is 54.3% (active). `CCCCCCCCCc1nc2sc3c(c2c(=O)n1NC(=O)c1ccccc1[N+](=O)[O-])CC(C)(C)OC3`: the inhibition is 12.2%.

Regarding `CCn1c(=O)c(C(=O)Nc2ccccc2S(N)(=O)=O)c(O)c2ccccc21`, the inhibition is -12.7%. As for `CCN(CC)C(=O)C1CCCN(Cc2ccccc2)C1` (stereo unspecified), the figure is -6.7%; as for `COc1cc(/C=C2\COC/C(=C\c3ccc(O)c(OC)c3)C2=O)ccc1O`, 2%; as for `COc1ccc(CN(C)S(=O)(=O)c2nnc(NC(=O)c3cccc(F)c3)s2)cc1OC`, 44.4%. For the compound `O=C(COc1ccccc1)Nc1cc(C(F)(F)F)ccc1N1CCCC1`, the inhibition is 24.5%. As for `COCCNC(=O)C1CC(c2ccc([N+](=O)[O-])cc2)=NO1` (stereo unspecified), the inhibition was 21%. Turning to `N/C(=N\N=C/c1ccc(Br)cc1)N/N=C\c1ccc(Br)cc1`, the inhibition is -5.9%. Regarding `O=C(Nc1nc2ccc(F)cc2s1)c1cccs1`, the inhibition is -118%. Turning to `Cc1ccc(/C=C/C(=O)Nn2cnnc2)cc1`, the inhibition was 5%. As to `COc1ccc(C)cc1S(=O)(=O)N(CC(N)=O)Cc1ccccc1`, the inhibition was -4.4%. The figure for `O=C(NC(=S)Nc1nc2c(s1)CCCC2)c1ccccc1` is -7.3%; for `CCCn1c(=O)c(C(=O)Nc2cnccn2)c(O)c2ccccc21` it is -10.4%; for `Cc1cccc(Cn2c(O)c(N=NC(=S)Nc3ccccc3F)c3ccccc32)c1` it is 18.9%.

For `CCCCCC(C)NC(=O)c1ccoc1C` (stereo unspecified), the inhibition is 12.6%. Take `COCCn1c(C)cc(C2=NNC(=Nc3ccccc3)SC2)c1C`: the inhibition was -146%. As for `Cc1cccc(NC(=O)N2CCC(C(=O)c3ccc(F)cc3)CC2)c1`, the figure is -7.7%; as for `CC(C)(C(N)=O)N1CCN(c2ncc(C(F)(F)F)cc2Cl)CC1`, 9.3%. The figure for `COc1ccccc1C(CC(=O)Nc1ccc(Cl)cc1)c1ccc(OC(C)C)cc1` (stereo unspecified) is 2.5%. As for `COc1ccc2oc(=O)c(C(C)=O)cc2c1`, the figure is 19.5%; as for `COc1ccc(O)c(-c2[nH]ncc2C(=O)c2cccc(C)c2)c1`, 9.9%.

With `CC(CCc1ccco1)N(C)S(=O)(=O)c1csc(C(N)=O)c1` (stereo unspecified), the inhibition is 15%.

For `Cc1cccc(C(=O)Nc2nnc(S(=O)(=O)N3CCC(C)CC3)s2)c1`, the inhibition is -3.6%. As for `COc1ccc(-c2csc(/C(C#N)=C\c3ccc(O)c([N+](=O)[O-])c3)n2)cc1OC`, the inhibition was -7.4%. The figure for `CCOC(=O)C1CCN(S(=O)(=O)c2c(C)n(C)c(=O)n(C)c2=O)CC1` is -0.5%; for `COC(=O)c1nc2nc(-c3cccs3)cc(C(F)(F)F)n2n1` it is 9.2%. As for `CCCN(CCC)CC(O)COc1ccc2c(c1)OCO2` (stereo unspecified), the figure is 4.6%; as for `COc1ccc(COC(=O)C2=C(C)NC(=O)NC2c2ccc(F)cc2)cc1` (stereo unspecified), 50.5% (active). For `CC(=O)Nc1ccc(NC(=O)c2sc(-c3ccccc3)nc2C)cc1`, the inhibition is 19.3%. On to `O=C(Nc1nc2cc3c(cc2s1)OCCO3)c1cccc(N2C(=O)CCC2=O)c1`, for which the inhibition was -37.4%.

Regarding `O=C(CCl)Nc1cccc(Oc2cnccn2)c1`, the inhibition is -47.8%. The figure for `O=C(Nc1nncs1)C1COc2ccccc2O1` (stereo unspecified) is -9%; for `Cc1cc(N2CCN(c3nc(-c4ccccc4)cs3)CC2)c2ccccc2n1` it is 26.2%.

As to `COC(=O)C1=C(C)NC(C)=C(C(=O)OC)C1c1ccccn1`, the inhibition was 2.3%.

On to `O=C(CSc1nc2ccccc2s1)N/N=C/c1ccc(C(=O)O)cc1`, for which the inhibition was 12.9%. Take `CCCc1n(CC(O)COCC2CC=CCC2)c2ccccc2[n+]1C` (stereo unspecified): the inhibition is 5.7%.

Regarding `CCN(CC)c1ccc2nc3ccccc3[n+](CC)c2c1`, the inhibition was 74.8% (active). On to `COCc1cc(C)nc(Nc2ccccc2OC)c1C#N`, for which the inhibition was 3%. Turning to `OCCCCCNc1ncnc2ccccc12`, the inhibition was 40.1%. With `O=S(=O)(Nc1cc(Sc2cccc3cccnc23)c(O)c2ccccc12)c1ccc(F)cc1`, the inhibition is -2.1%.

For the compound `COc1ccc2[nH]c3c(N4CCN(Cc5ccc6c(c5)OCO6)CC4)ncnc3c2c1`, the inhibition is 3.4%.

Regarding `Cc1cccc(-n2ncc3c(N(C)Cc4ccccc4)ncnc32)c1`, the inhibition is -120%. Consider `CCc1ccccc1NC(=O)CN(C)C(=O)CN1C(=O)NC2(CCCCCC2)C1=O`, for which the inhibition was 9.4%. As for `COC(=O)Cc1ccc(NC(=O)c2ccc(C)c(C)c2)cc1`, the figure is -48.4%; as for `CC(C)Cn1c(=O)c(C(=O)Nc2ccccc2S(N)(=O)=O)c(O)c2ccccc21`, 22.9%; as for `O=C(c1ccccc1)c1cc([N+](=O)[O-])ccc1N1CCOCC1`, 5.9%. As for `COc1cccc(-c2nc(-c3ccccn3)no2)c1`, the inhibition is -16.1%. The figure for `CSc1ncc(Cl)c(C(=O)Nc2c(C)cccc2C)n1` is -5.2%; for `CC(=O)Nc1ccc(NC(=O)CN(C)S(=O)(=O)c2ccc3ccccc3c2)cc1` it is -3.2%. As for `O=C(N/N=C/c1ccco1)c1cccc(NC(=O)c2cccc(Cl)c2)c1`, the figure is 12.2%.

As for `CCOc1cccc(/C=N/NC(=O)c2cc(C3CC3)[nH]n2)c1O`, the inhibition was 63.2% (active).

On to `COc1ccc(CC(=O)Nc2nc(-c3ccc(F)c(F)c3)cs2)cc1`, for which the inhibition is 15.8%. As for `COc1ccccc1/C=N/NC(=O)c1sc(C)nc1C`, the figure is 6.4%; as for `NC(=O)CSc1nc2ccccc2c(=O)n1Cc1ccccc1`, 5.3%. With `O=C(NCCc1ccccn1)c1ccc(OC2CCN(Cc3ccccn3)CC2)cc1`, the inhibition is 6.5%.

For orientation: inhibition means the change of the read-out against control, counted positive when it falls.

These data come from PubChem BioAssay AID1566 (Sanford-Burnham Center for Chemical Genomics, 2009).
